Measured values: the supplement of paper PMC8975748
Counter-ions that a name gives are not always drawn.

What follows are molecules tested on Saccharomyces cerevisiae BY4741 SeMeCo community (assay: z-score of subpopulation abundance vs DMSO median, subpopulation auxotrophic for UM; higher = larger share of this subpopulation than in DMSO controls). Settings: 10 µM; 24 h; SM minimal medium; subpopulation (auxotrophy): UM.
How it was run: (§1)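 Four plasmids, each restoring a single auxotrophy and encoding a distinct fluorescent protein, were carried by a Saccharomyces cerevisiae BY4741 community. After overnight growth to OD600 1.0 and dilution to 0.3, 70 µl per well was grown for 24 h in minimal SM medium on 384-well plates acoustically predosed with library drugs at 10 µM final. Following paraformaldehyde fixation, automated confocal microscopy was used, with single-auxotroph fluorescent strains defining thresholds and autofluorescence correction. Subpopulation abundance was then scored as a z-score against the vehicle-well median.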
In the case of `C[n+]1ccccc1/C=N/O` [Pralidoxime chloride], the “z-score of subpopulation abundance” value is reported as 1.18.
With `Oc1ccc(Cl)c2cccnc12` [Cloxiquine] the “z-score of subpopulation abundance” value was 6.45.
With `N[C@H]1CONC1=O` [L-Cycloserine] the “z-score of subpopulation abundance” value was -1.17.
In the case of `CCN(CC)CC#CCOC(=O)C(O)(c1ccccc1)C1CCCCC1` (stereo not given) [Oxybutynin chloride], the “z-score of subpopulation abundance” value is reported as -1.11.

What follows are molecules tested on Saccharomyces cerevisiae BY4741 SeMeCo community (assay: z-score of subpopulation abundance vs DMSO median, subpopulation auxotrophic for HL; higher = larger share of this subpopulation than in DMSO controls). Settings: 10 µM; 24 h; SM minimal medium; subpopulation (auxotrophy): HL.
How it was run: as §1
`CN[C@@H]1[C@H](O[C@H]2[C@H](O[C@H]3[C@H](O)[C@@H](O)[C@H](NC(=N)N)[C@@H](O)[C@@H]3NC(=N)N)O[C@@H](C)[C@]2(O)CO)O[C@@H](CO)[C@H](O)[C@H]1O` [Dihydrostreptomycin sulfate] was tested, and the “z-score of subpopulation abundance” value was -0.83.
For `C=CCc1ccc(O)c(-c2ccc(O)c(CC=C)c2)c1` [Honokiol], the “z-score of subpopulation abundance” value was -0.44.
`COCCCN1CCC(NC(=O)c2cc(Cl)c(N)c3c2OCC3)CC1` [Prucalopride] was tested, and the “z-score of subpopulation abundance” value was -0.99.
`COCC(=O)Nc1cc(Sc2ccccc2)ccc1N=C(NC(=O)OC)NC(=O)OC` [Febantel] was tested, and the “z-score of subpopulation abundance” value was 1.03.
In the case of `Cc1ccsc1/C=C/C1=NCCCN1C` [Morantel tartrate], the “z-score of subpopulation abundance” value is reported as -0.87.
With `CCn1cc(C(=O)O)c(=O)c2cc(F)c(N3CCNCC3)cc21` [Norfloxacin] the “z-score of subpopulation abundance” value was 0.28.
With `CC[C@H]1OC(=O)C[C@@H](O)[C@H](C)[C@@H](O[C@@H]2O[C@H](C)[C@@H](O[C@H]3C[C@@](C)(O)[C@@H](O)[C@H](C)O3)[C@H](N(C)C)[C@H]2O)[C@@H](CC=O)C[C@@H](C)C(=O)/C=C/C(C)=C/[C@@H]1CO[C@@H]1O[C@H](C)[C@@H](O)[C@@H](OC)[C@H]1OC` [Tylosin] the “z-score of subpopulation abundance” value was 2.73.
In the case of `COC(=O)C1=C(C)NC(C)=C(C(=O)OC2CCCN(Cc3ccccc3)C2)C1c1cccc([N+](=O)[O-])c1` (stereo not given) [Benidipine HCl], the “z-score of subpopulation abundance” value is reported as 1.55.
`CC1=C[C@H]2C(=O)O[C@H]3C[C@@H](C/C=C(\C)C[C@@H](C)/C=C/C=C4\CO[C@H](/C1=N\O)[C@@]42O)O[C@@]1(CC[C@H](C)[C@@H](C)O1)C3.CC[C@H]1O[C@]2(CC[C@@H]1C)C[C@@H]1C[C@@H](C/C=C(\C)C[C@@H](C)/C=C/C=C3\CO[C@@H]4/C(=N\O)C(C)=C[C@@H](C(=O)O1)[C@]34O)O2` [Milbemycin Oxime] was tested, and the “z-score of subpopulation abundance” value was 1.42.
With `CC1=Nc2ccc(Cl)cc2S(=O)(=O)N1` [Diazoxide] the “z-score of subpopulation abundance” value was -0.72.
With `O=C(O)c1cc(O)c2c(c1)[C@H]([C@H]1c3cc(C(=O)O)cc(O)c3C(=O)c3c(O[C@@H]4O[C@H](CO)[C@@H](O)[C@H](O)[C@H]4O)cccc31)c1cccc(O[C@@H]3O[C@H](CO)[C@@H](O)[C@H](O)[C@H]3O)c1C2=O` [Sennoside A] the “z-score of subpopulation abundance” value was 0.29.
In the case of `Oc1ccc([C@H]2COc3cc(O)ccc3C2)cc1` [Equol], the “z-score of subpopulation abundance” value is reported as -0.02.
In the case of `COc1ccc2cc(CCC(C)=O)ccc2c1` [Nabumetone], the “z-score of subpopulation abundance” value is reported as -1.5.
`CO/N=C(\C(=O)N[C@@H]1C(=O)N2C(C(=O)O)=C(CSc3nc(=O)c(O)nn3C)CS[C@H]12)c1csc(N)n1` [Ceftriaxone Sodium Trihydrate] was tested, and the “z-score of subpopulation abundance” value was 0.91.
With `CO/N=C(\C(=O)N[C@@H]1C(=O)N2C(C(=O)OC(C)OC(C)=O)=C(COC(N)=O)CS[C@H]12)c1ccco1` (stereo not given in full) [Cefuroxime axetil] the “z-score of subpopulation abundance” value was -0.54.
With `CNCCCN1c2ccccc2CCc2ccccc21` [Desipramine Hydrochloride] the “z-score of subpopulation abundance” value was 0.02.
For `CCC(C)n1ncn(-c2ccc(N3CCN(c4ccc(OCC5COC(Cn6cncn6)(c6ccc(Cl)cc6Cl)O5)cc4)CC3)cc2)c1=O` (stereo not given) [Itraconazole], the “z-score of subpopulation abundance” value was 17.3.
With `C=CCN1CCCC1CNC(=O)c1cc2nn[nH]c2cc1OC` (stereo not given) [Alizapride HCl] the “z-score of subpopulation abundance” value was -0.36.
In the case of `CO/N=C(\C(=O)N[C@@H]1C(=O)N2C(C(=O)O)=C(CSc3nc(C)c(CC(=O)O)s3)CS[C@H]12)c1csc(N)n1` [Cefodizime Sodium], the “z-score of subpopulation abundance” value is reported as -0.84.
For `C[C@H](NCc1ccc(OCc2cccc(F)c2)cc1)C(N)=O` [Safinamide Mesylate], the “z-score of subpopulation abundance” value was 0.64.
For `Cc1ccnc(NS(=O)(=O)c2ccc(N)cc2)n1` [Sulfamerazine], the “z-score of subpopulation abundance” value was 0.86.
With `N=C(N)NS(=O)(=O)c1ccc(N)cc1` [Sulfaguanidine] the “z-score of subpopulation abundance” value was -0.4.
`C=C[C@H]1CN2CC[C@H]1C[C@@H]2[C@@H](O)c1ccnc2ccc(OC)cc12` [Quinidine sulfate] was tested, and the “z-score of subpopulation abundance” value was 1.36.
For `O=C(Nc1ccc(Oc2ccc(Cl)cc2)c(Cl)c1)c1cc(I)cc(I)c1O` [Rafoxanide], the “z-score of subpopulation abundance” value was 1.29.
For `COC(=O)Nc1nc2cc(C(=O)c3ccccc3)ccc2[nH]1` [Mebendazole], the “z-score of subpopulation abundance” value was 0.26.
For `Cc1onc(-c2ccccc2)c1C(=O)N[C@@H]1C(=O)N2[C@@H]1SC(C)(C)[C@@H]2C(=O)O` [Oxacillin sodium monohydrate], the “z-score of subpopulation abundance” value was 0.94.
In the case of `CC[C@H]1OC(=O)[C@H](C)[C@@H](O[C@H]2C[C@@](C)(OC)[C@@H](O)[C@H](C)O2)[C@H](C)[C@@H](O[C@@H]2O[C@H](C)C[C@H](N(C)C)[C@H]2O)[C@](C)(O)C[C@@H](C)C(=O)[C@H](C)[C@@H](O)[C@]1(C)O` [Erythromycin thiocyanate], the “z-score of subpopulation abundance” value is reported as -0.71.
With `CCn1cc(C(=O)O)c(=O)c2cc(F)c(N3CCNC(C)C3)c(F)c21` (stereo not given) [Lomefloxacin HCl] the “z-score of subpopulation abundance” value was 1.2.
For `CNS(=O)(=O)CCc1ccc2[nH]cc(C3CCN(C)CC3)c2c1` [Naratriptan HCl], the “z-score of subpopulation abundance” value was -0.28.
In the case of `CO[C@@]1(NC(=O)CSC[C@@H](N)C(=O)O)C(=O)N2C(C(=O)O)=C(CSc3nnnn3C)CS[C@@H]21` [Cefminox Sodium], the “z-score of subpopulation abundance” value is reported as 1.62.
For `CNCCCC1c2ccccc2C=Cc2ccccc21` [Protriptyline hydrochloride], the “z-score of subpopulation abundance” value was 0.25.
In the case of `CC1CCc2c(N3CCC(O)CC3)c(F)cc3c(=O)c(C(=O)O)cn1c23` (stereo not given) [Nadifloxacin], the “z-score of subpopulation abundance” value is reported as 0.
For `C[n+]1ccccc1/C=N/O` [Pralidoxime chloride], the “z-score of subpopulation abundance” value was -0.65.
For `Oc1ccc(Cl)c2cccnc12` [Cloxiquine], the “z-score of subpopulation abundance” value was 17.4.
In the case of `N[C@H]1CONC1=O` [L-Cycloserine], the “z-score of subpopulation abundance” value is reported as 3.71.
For `CCN(CC)CC#CCOC(=O)C(O)(c1ccccc1)C1CCCCC1` (stereo not given) [Oxybutynin chloride], the “z-score of subpopulation abundance” value was -0.93.
